SMILES strings stand for the structures. Among all 67,000 compounds or so, about 300 (0.45%) showed an effect of 50% or more. Only a selection was taken, and strong results are over-represented in it overall.

For this experiment, the target named is Polyketide synthase Pks13 (Mycobacterium tuberculosis (strain ATCC 25618 / H37Rv)) (UniProt I6X8D2). Put plainly: Mycobacterium tuberculosis Polyketide synthase 13 Thioesterase (PKS13). It counts as functional. On the set-up: scale not given: in the data most compounds retested in dose-response had high values. The following applies: 30 µM.
Polyketide synthase Pks13 (Mycobacterium tuberculosis (strain ATCC 25618 / H37Rv)), sequence (I6X8D2 whole entry): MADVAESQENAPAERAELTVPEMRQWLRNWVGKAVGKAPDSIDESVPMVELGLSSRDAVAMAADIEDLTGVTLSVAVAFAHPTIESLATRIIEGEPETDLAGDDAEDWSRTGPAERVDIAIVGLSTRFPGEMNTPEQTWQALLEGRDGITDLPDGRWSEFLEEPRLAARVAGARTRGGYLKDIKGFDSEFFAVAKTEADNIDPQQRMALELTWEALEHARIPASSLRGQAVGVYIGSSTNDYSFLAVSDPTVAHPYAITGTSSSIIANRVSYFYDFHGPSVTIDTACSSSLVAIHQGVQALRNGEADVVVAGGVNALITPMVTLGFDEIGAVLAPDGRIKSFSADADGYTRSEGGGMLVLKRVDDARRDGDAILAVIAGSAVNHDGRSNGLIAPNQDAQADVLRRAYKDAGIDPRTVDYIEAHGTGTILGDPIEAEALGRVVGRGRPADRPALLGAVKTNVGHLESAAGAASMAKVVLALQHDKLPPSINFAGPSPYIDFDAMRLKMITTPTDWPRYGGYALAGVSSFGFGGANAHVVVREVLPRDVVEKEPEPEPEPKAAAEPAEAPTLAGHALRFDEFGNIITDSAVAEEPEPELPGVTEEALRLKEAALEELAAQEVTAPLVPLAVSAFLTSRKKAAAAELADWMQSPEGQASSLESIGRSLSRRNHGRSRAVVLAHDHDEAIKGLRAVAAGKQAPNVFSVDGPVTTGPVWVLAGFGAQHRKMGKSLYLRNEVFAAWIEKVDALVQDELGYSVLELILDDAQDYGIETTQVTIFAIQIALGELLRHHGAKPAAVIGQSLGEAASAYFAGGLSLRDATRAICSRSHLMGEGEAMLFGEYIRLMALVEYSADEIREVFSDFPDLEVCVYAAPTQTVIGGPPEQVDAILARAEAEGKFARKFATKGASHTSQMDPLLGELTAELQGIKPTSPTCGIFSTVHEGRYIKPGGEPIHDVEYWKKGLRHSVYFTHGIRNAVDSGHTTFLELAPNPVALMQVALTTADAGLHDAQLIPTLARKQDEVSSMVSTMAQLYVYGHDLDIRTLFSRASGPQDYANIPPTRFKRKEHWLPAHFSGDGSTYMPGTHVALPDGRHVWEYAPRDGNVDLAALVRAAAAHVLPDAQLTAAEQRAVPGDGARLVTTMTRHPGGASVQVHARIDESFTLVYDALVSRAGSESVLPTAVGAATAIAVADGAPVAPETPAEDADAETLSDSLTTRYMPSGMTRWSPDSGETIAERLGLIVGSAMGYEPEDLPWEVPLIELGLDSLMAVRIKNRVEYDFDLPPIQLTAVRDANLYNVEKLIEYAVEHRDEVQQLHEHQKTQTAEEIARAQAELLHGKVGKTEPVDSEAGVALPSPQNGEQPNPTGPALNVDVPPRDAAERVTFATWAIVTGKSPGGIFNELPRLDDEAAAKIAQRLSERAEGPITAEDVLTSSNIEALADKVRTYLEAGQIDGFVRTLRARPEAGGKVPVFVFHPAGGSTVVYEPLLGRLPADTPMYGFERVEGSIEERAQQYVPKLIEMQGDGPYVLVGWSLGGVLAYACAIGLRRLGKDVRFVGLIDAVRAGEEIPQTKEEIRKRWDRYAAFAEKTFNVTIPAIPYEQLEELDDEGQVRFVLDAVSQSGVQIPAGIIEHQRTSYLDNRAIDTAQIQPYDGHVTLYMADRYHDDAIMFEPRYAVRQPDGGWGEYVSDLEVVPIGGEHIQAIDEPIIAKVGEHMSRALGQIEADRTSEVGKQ
On to `CNC(=O)c1cc2c(nc1NCC(C)C)CCN(S(=O)(=O)C1CC1)CC2`, for which the Percent Effect amounted to -13.9%.
To `COc1ccccc1-c1ccnc2nc(N3CCCCC3)[nH]c(=O)c12` belongs 71.7%; to `COCCCC1CCN([C@@H]2c3ccccc3C3(CCNCC3)[C@H]2O)CC1`, -6.55%.
`CC(CN1CCCC1=O)NC(=O)c1ccc(-c2ccco2)[nH]c1=O` (centres undefined): the Percent Effect is 73%.
Take `O=C(Nc1ccccc1)N1C[C@H]2C[C@H](C(=O)N3CCCC3)[C@@H](C1)O2`: the Percent Effect is -39.5%.
Under `Cn1cc(CN2C[C@@H]3COC[C@]3(CNC(=O)c3ccsc3)C2)cn1` stands -27.4%.
Under `Cc1cc(N2CCCC2c2cncc(N(C)C)n2)ncn1` (centres undefined) stands -0.232%; under `CN1C(=O)[C@H]2CC[C@@H]1CN(C(=O)c1sccc1S(N)(=O)=O)C2`, -33.4%; under `COc1cc(N2C[C@H]3CCC[C@@H](CN(C)C4CC4)[C@H]3C2)ncn1`, -5.89%.
As for `CS(=O)(=O)CCCSc1n[nH]c(-c2ccc3c(c2)CCC3)n1`, the Percent Effect was found to be 66.3%.
To `N#Cc1nccnc1N1CCC(CSc2ccccc2)C1` (centres undefined) belongs 53.9%; to `COc1ncccc1CN1C[C@H]2C[C@@H](C(=O)NCC3CC3)N(C)[C@H]2C1`, -7.18%.
To `CNC(=O)CNC1CC2(CCN(c3ncccn3)CC2)c2ccccc21` (centres undefined) belongs 61.9%; to `N#Cc1cc2c(=O)n(CC(O)C(F)(F)F)ccc2[nH]c1=O` (centres undefined), -25.1%; to `Cc1noc(C)c1CN1C(=O)[C@H]2CC[C@@H]1CN(Cc1cscn1)C2`, 7.07%.
To `COc1ccc(CN2C[C@@H]3OCC(=O)N(Cc4nccn4C)[C@@H]3C2)cc1` belongs -29.9%.
For `CC[C@H]1CN2CC[C@H]1C[C@@H]2CNC(=O)Nc1cccc(C(F)(F)F)c1`, the Percent Effect is -29.8%.
To `CNCc1nc(-c2ccc3c(c2)OCO3)c[nH]1` belongs 0.694%; to `O=C(O)CSc1nccc(-c2ccc3c(c2)OCO3)n1`, 51.8%; to `CCCNCc1cc2c(C)cc(C)cc2n2c(=O)n(C)nc12`, 33.4%.
On to `O=C(c1cnccn1)N1CCN2C[C@H](Oc3cccc(F)c3)C[C@H]2C1`, for which the Percent Effect is -42.7%.
Under `c1cnc(NC[C@H]2OC[C@@H]3CCN(Cc4ccsc4)C[C@@H]32)nc1` stands -14%.
`COc1ccc(CN2CC[C@H]3CO[C@H](CNC(=O)N(C)C)[C@H]3C2)cc1`: the Percent Effect was -14.2%.
To `CCc1nc(N2CCCC(CO)(CCOC)C2)ncc1C` (centres undefined) belongs -19.2%.
To `COCc1noc(-c2ccc(N(C)Cc3cc(C)no3)nc2)n1` belongs -8.23%; to `CC(C)CN1C[C@H]2C[C@H](C(=O)NC3CCC3)[C@@H](C1)O2`, 8.3%; to `O=C1CC(c2ccc(F)cc2)c2snc(C(=O)O)c2N1` (centres undefined), -1.41%.
For the compound `CC(=O)N1N=C(c2ccco2)OC1C(=O)N(CC(C)C)CC(C)C` (centres undefined), the Percent Effect is -6.84%.
Turning to `CCc1n[nH]c(SCC(=O)N2C[C@@H]3CC[C@H](C2)N(CC=C(C)C)C3)n1`, the Percent Effect was 4.76%.
To `CC(C)CN1C[C@H]2CCN(C(=O)NC3CCCC3)CC[C@H]2S1(=O)=O` belongs 6.92%; to `c1ccc2c(c1)CN(c1ncnc3c1CCNC3)CCO2`, -34%; to `c1cc(CN2CCO[C@H]3[C@H](OCCN4CCCC4)CC[C@@H]32)ccn1`, -11.4%.
Regarding `CC(C)(C)c1cc(NC(=O)CN2CCC(N3CCNC3=O)CC2)on1`, the Percent Effect was 80.9%.
Under `O=C(Nc1ccccn1)C1CC(=O)N(Cc2ccccn2)C1` (centres undefined) stands -26.6%.
In the case of `CCn1cc(-c2cc(C(F)F)n3nc(CC(=O)O)nc3n2)cn1`, the Percent Effect worked out at 62.5%.
To `CC(=O)c1ccc(N2CCCC(CO)(Cc3ccccc3F)C2)nc1` (centres undefined) belongs -9.09%; to `CN1CC2(CCCN(Cc3nnc(-c4ccco4)o3)CC2)OC1=O` (centres undefined), 62.4%; to `c1cnc(NC[C@H]2OC[C@@H]3CCN(Cc4cccnc4)C[C@@H]32)nc1`, -692%.
Under `CNC(=O)[C@H]1C[C@H]2OCC[C@H]2N(Cc2cccc3ccccc23)C1` stands -14%; under `CC(C)Nc1nc2c(cc1C(=O)NCC1CC1)CCN(S(C)(=O)=O)CC2`, 85.6%; under `Cc1nnc([C@H]2C[C@H]3OCC[C@H]3N(S(=O)(=O)N(C)C)C2)o1`, -28.4%.
`CC(O)CN1CCC(CNCc2ccc(C(N)=O)cc2)CC1` (centres undefined): the Percent Effect was -12.3%.
On to `Cc1noc([C@@H]2C[C@H]3OCC[C@H]3N(S(C)(=O)=O)C2)n1`, for which the Percent Effect was -22.1%.
Under `O=C(c1ncccn1)N1C[C@@H]2COC[C@]2(COCc2cccnc2)C1` stands -13.2%; under `CC(=O)N1N=C(c2ccco2)OC1C(=O)NCC(C)C` (centres undefined), 52.5%; under `C/C(NC(=O)c1ccco1)=C1/C(=O)C[C@@H]2[C@H]1C2(C)C`, 0.624%.
Under `O=C(NC[C@@H]1C[C@@H]2CN(C(=O)CO)C[C@H]2O1)c1ccsc1` stands -53.3%.
Under `CC(C)Cc1nc(CN2CCc3onc(-c4cccc(F)c4)c3C2)no1` stands 3.75%; under `Cc1ccc2[nH]c(CO[C@H]3CN(C(=O)C4CC4)C[C@H]3F)nc2c1`, 17.3%; under `O=C(c1ccco1)N1CCO[C@@H]2CN(c3ncc(F)cn3)CC[C@@H]2C1`, -32.7%.
In the case of `CN(C)C(=O)c1nnc2ccc(N3CCOCC3)cc2n1`, the Percent Effect was 11.7%.
Turning to `O=C(NC[C@]12COC[C@H]1CN(Cc1ccncc1)C2)c1ccno1`, the Percent Effect was -9.3%.
Under `CC(=O)N1CCC(NC(=O)c2cc(Cl)ccc2-n2cnnn2)CC1` stands -14.8%; under `Cn1ccc(C(=O)N2C[C@@H]3CCN(c4cnccn4)C[C@@H]3C2)n1`, -2.86%.

For the origin of these results see ChEMBL document CHEMBL3988442, “University of Dundee, Small-Polar-MMV Screening Library” (2021).
